Measurements: PubChem BioAssay (NCATS)
Results filed as inconclusive are left out. Calls of active or inactive are those of the source. Unless noted, the call rests on the fitted dose curve.

Legend:
[1] = qHTS for Inhibitors of the Functional Ribonucleoprotein Complex (vRNP) of Lassa (LASV) Arenavirus: LASV Primary Screen - GLuc reporter signal (AID 1347082; calls by dose curve; tested in HEK293 reporter line; further: nearly all actives have a fitted effect of over 60% in size)
[2] = qHTS for Inhibitors of the Functional Ribonucleoprotein Complex (vRNP) of Lassa (LASV) Arenavirus: Viability assay - alamar blue signal for LASV Primary Screen (AID 1347083; calls by dose curve; tested in HEK293 reporter line; further: nearly all actives have a fitted effect of over 80% in size)
[3] = qHTS for Inhibitors of the Functional Ribonucleoprotein Complex (vRNP) of Lymphocytic Choriomeningitis Arenaviruses (LCMV): Viability assay - alamar blue signal for LCMV Primary Screen (AID 1347085; calls by dose curve; tested in HEK293 reporter line; further: nearly all actives have a fitted effect of over 80% in size)
[4] = target: Nucleoprotein (Lymphocytic choriomeningitis virus (strain Armstrong)) (UniProt P09992); assay: qHTS for Inhibitors of the Functional Ribonucleoprotein Complex (vRNP) of Lymphocytic Choriomeningitis Arenaviruses (LCMV): LCMV Primary Screen - GLuc reporter signal (AID 1347086); further: nearly all actives have a fitted effect of over 70% in size
Further: series mostly up to about 57 µM.
On the % scale 0 is the no-effect control and ±100 the full control effect.

Sequence of Nucleoprotein (Lymphocytic choriomeningitis virus (strain Armstrong)) (P09992 whole entry, looked up): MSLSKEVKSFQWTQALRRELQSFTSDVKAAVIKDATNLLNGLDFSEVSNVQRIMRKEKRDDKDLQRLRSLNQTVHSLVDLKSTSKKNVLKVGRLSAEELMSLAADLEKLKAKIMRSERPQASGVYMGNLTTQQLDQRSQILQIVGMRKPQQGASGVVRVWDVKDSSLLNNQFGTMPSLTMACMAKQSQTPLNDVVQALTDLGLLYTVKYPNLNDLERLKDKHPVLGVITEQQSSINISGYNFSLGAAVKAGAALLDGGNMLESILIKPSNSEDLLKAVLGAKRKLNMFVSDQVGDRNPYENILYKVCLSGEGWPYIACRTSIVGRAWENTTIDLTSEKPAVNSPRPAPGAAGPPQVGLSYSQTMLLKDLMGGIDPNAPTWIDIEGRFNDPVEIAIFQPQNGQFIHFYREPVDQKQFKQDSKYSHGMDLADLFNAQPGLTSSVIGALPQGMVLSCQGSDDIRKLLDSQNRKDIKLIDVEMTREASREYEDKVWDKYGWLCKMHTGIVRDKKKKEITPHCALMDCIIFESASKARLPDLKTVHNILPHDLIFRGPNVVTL

Cc1c(F)c(N2CCNC(C)C2)cc2c1c(=O)c(C(=O)O)cn2C1CC1 (stereo not drawn)
inactive: Potency [1] | Potency [2] | Potency [3] | Potency [4]

N=C(N)N1CCc2ccccc2C1
inactive: activity change, negative = inhibition [1] -8.85% [at 5.82 µM] | activity change, negative = reduced viability [2] -0.684% [at 5.82 µM] | activity change, negative = lower viability [3] -9.02% [at 5.82 µM] | activity change, negative = inhibition [4] -2.35% [at 5.82 µM]

Cc1cc(CC(=O)O)c(C)n1-c1ccc(Cl)cc1
inactive: Potency [1] | Potency [2] | Potency [3] | Potency [4]

O=C(c1ccccc1)c1ccccc1
inactive: Potency [1] | Potency [2] | Potency [3] | Potency [4]

CO[C@@]1(NC(=O)CSCC#N)C(=O)N2C(C(=O)O)=C(CSc3nnnn3C)CS[C@@H]21
inactive: Potency [1] | Potency [2] | Potency [3] | Potency [4]

NC(=O)N1c2ccccc2C=Cc2ccccc21
inactive: Potency [1] | Potency [2] | Potency [3] | Potency [4]

O=C(O)CN1C(=O)c2cccc3cccc(c23)C1=O
inactive: Potency [1] | Potency [2] | Potency [3] | Potency [4]

CC(C)OP(=O)(CP(=O)(OC(C)C)OC(C)C)OC(C)C
inactive: Potency [1] | Potency [2] | Potency [3] | Potency [4]

Cc1cc2cc3c(C)cc(=O)oc3c(C)c2o1
inactive: Potency [1] | Potency [2] | Potency [3] | Potency [4]

CCCCCCn1c(=O)c2c(ncn2C)n(C)c1=O
inactive: Potency [1] | Potency [2] | Potency [3] | Potency [4]

O=C1OC(CN2CCOCC2)CN1/N=C/c1ccc([N+](=O)[O-])o1 (stereo not drawn)
inactive: Potency [1] | Potency [2] | Potency [3] | Potency [4]

COc1ccc2cccc(CCNC(C)=O)c2c1
inactive: Potency [1] | Potency [2] | Potency [3] | Potency [4]

O=S(=O)(O)c1ccc(O)cc1
inactive: Potency [1] | Potency [2] | Potency [3] | Potency [4]

O=C(O)c1c(O)c(-c2ccccc2)nc2ccccc12
inactive: Potency [1] | Potency [2] | Potency [3] | Potency [4]

CCOC(=O)c1cnc2c(cnn2CC)c1NN=C(C)C
inactive: Potency [1] | Potency [2] | Potency [3] | Potency [4]

O=C1C(O)=C(O)C(=O)C(O)=C1O
inactive: Potency [1] | Potency [2] | Potency [3] | Potency [4]

C=CCN1CCc2nc(N)sc2CC1
inactive: Potency [1] | Potency [2] | Potency [3] | Potency [4]

NC(=S)N/N=C/c1cccnc1
inactive: Potency [1] | Potency [2] | Potency [3] | Potency [4]

COc1cc(O)cc(O)c1
inactive: Potency [1] | Potency [2] | Potency [3] | Potency [4]

Nc1nc(-c2ccccc2)c(Br)c(=O)[nH]1
inactive: Potency [1] | Potency [2] | Potency [3] | Potency [4]

C[C@@H]1CCC[C@H](C)N1
inactive: Potency [1] | Potency [2] | Potency [3] | Potency [4]

Cn1c(=O)c2[nH]c(Br)nc2n(C)c1=O
inactive: Potency [1] | Potency [2] | Potency [3] | Potency [4]

O=C1CC2(CCCC2)CC(=O)N1
inactive: Potency [1] | Potency [2] | Potency [3] | Potency [4]

CO[C@@H]1[C@@H](OC(N)=O)[C@@H](O)[C@H](Oc2ccc3c(O)c(NC(=O)c4ccc(O)c(CC=C(C)C)c4)c(=O)oc3c2C)OC1(C)C
inactive: Potency [1] | Potency [2] | Potency [3] | Potency [4]

COc1ccnc(CS(=O)c2nc3ccc(OC(F)F)cc3[nH]2)c1OC (stereo not drawn)
inactive: Potency [1] | Potency [2] | Potency [3] | Potency [4]

Cc1c[nH]c2ccccc12
inactive: Potency [1] | Potency [2] | Potency [3] | Potency [4]

CCCCCC=CCC=CCCCCCCCC(=O)OCC
inactive: Potency [1] | Potency [2] | Potency [3] | Potency [4]

CCOC(=O)Oc1ccc(CCNC(=O)[C@H](CCSC)NC(C)=O)cc1OC(=O)OCC
inactive: Potency [1] | Potency [2] | Potency [3] | Potency [4]

CC(=O)Oc1cccc(O)c1
inactive: Potency [1] | Potency [2] | Potency [3] | Potency [4]

Cn1c(=O)c2c(ncn2CC(=O)O)n(C)c1=O
inactive: Potency [1] | Potency [2] | Potency [3] | Potency [4]

OC[C@H]1O[C@@H]2O[C@H]3[C@H](O)[C@@H](O)[C@@H](O[C@H]4[C@H](O)[C@@H](O)[C@@H](O[C@H]5[C@H](O)[C@@H](O)[C@@H](O[C@H]6[C@H](O)[C@@H](O)[C@@H](O[C@H]7[C@H](O)[C@@H](O)[C@@H](O[C@H]8[C@H](O)[C@@H](O)[C@@H](O[C@H]1[C@H](O)[C@H]2O)O[C@@H]8CO)O[C@@H]7CO)O[C@@H]6CO)O[C@@H]5CO)O[C@@H]4CO)O[C@@H]3CO
inactive: Potency [1] | Potency [2] | Potency [3] | Potency [4]

NC(N)=NS(=O)(=O)c1ccc(N)cc1
inactive: Potency [1] | Potency [2] | Potency [3] | Potency [4]

CCCOc1ccc2c(c1)CC[C@@H]1[C@@H]2CC[C@]2(C)C(OC)CC[C@@H]12 (stereo partly drawn)
inactive: Potency [1] | Potency [2] | Potency [3] | Potency [4]

CC(C)(C)c1cc(C=O)cc(C(C)(C)C)c1O
inactive: Potency [1] | Potency [2] | Potency [3] | Potency [4]

Oc1ccccc1
inactive: Potency [1] | Potency [2] | Potency [3] | Potency [4]

Oc1ccccc1-c1nnco1
inactive: Potency [1] | Potency [2] | Potency [3] | Potency [4]

O=C(Cn1ccnc1[N+](=O)[O-])NCc1ccccc1
inactive: Potency [1] | Potency [2] | Potency [3] | Potency [4]

CC(=O)c1cc2ccccc2s1
inactive: Potency [1] | Potency [2] | Potency [3] | Potency [4]

O=C(C1CCCCC1)N1CC(=O)N2CCCc3ccccc3C2C1 (stereo not drawn)
inactive: Potency [1] | Potency [2] | Potency [3] | Potency [4]

C[N+](C)(C)CC(O)CC(=O)[O-] (stereo not drawn)
inactive: Potency [1] | Potency [2] | Potency [3] | Potency [4]

c1ccc2sc(SSc3nc4ccccc4s3)nc2c1
inactive: Potency [1] | Potency [2] | Potency [3] | Potency [4]

CC1COc2c(N3CCN(C)CC3)c(F)cc3c(=O)c(C(=O)O)cn1c23 (stereo not drawn)
inactive: Potency [1] | Potency [2] | Potency [3] | Potency [4]

Cc1cc(C(C#N)c2ccc(Cl)cc2)c(Cl)cc1NC(=O)c1cc(I)cc(I)c1O (stereo not drawn)
inactive: Potency [1] | Potency [2] | Potency [3] | Potency [4]

CC(C)=CCC/C(C)=C/CO
inactive: Potency [1] | Potency [2] | Potency [3] | Potency [4]

COc1ccc2c(c1)CCCC2=O
inactive: Potency [1] | Potency [2] | Potency [3] | Potency [4]

CN(CC1(C)CCCO1)S(=O)(=O)c1ccc(Cl)c(S(N)(=O)=O)c1 (stereo not drawn)
inactive: Potency [1] | Potency [2] | Potency [3] | Potency [4]

O=C1NCC2(CCN(CCc3ccccc3)CC2)O1
inactive: Potency [1] | Potency [2] | Potency [3] | Potency [4]

CO[C@@]1(NC(=O)C(C(=O)O)c2ccc(O)cc2)C(=O)N2C(C(=O)O)=C(CSc3nnnn3C)CO[C@@H]21 (stereo partly drawn)
inactive: Potency [1] | Potency [2] | Potency [3] | Potency [4]

Cc1cc(C)c(NC(=O)CN(CC(=O)O)CC(=O)O)c(C)c1Br
inactive: Potency [1] | Potency [2] | Potency [3] | Potency [4]

C#CCN[C@@H]1CCc2ccccc21
inactive: Potency [1] | Potency [2] | Potency [3] | Potency [4]

COc1ccc(C(=O)N2CCN(CC(=O)N3CCOCC3)CC2)cc1
inactive: Potency [1] | Potency [2] | Potency [3] | Potency [4]

Oc1cccc(O)c1
inactive: Potency [1] | Potency [2] | Potency [3] | Potency [4]

CCCCCCCN(CC)CCCC(O)c1ccc(NS(C)(=O)=O)cc1 (stereo not drawn)
inactive: Potency [1] | Potency [2] | Potency [3] | Potency [4]

FC1(F)C(F)(F)C(F)(F)C2(F)C(F)(F)C(F)(F)C(F)(F)C(F)(F)C2(F)C1(F)F (stereo not drawn)
inactive: Potency [1] | Potency [2] | Potency [3] | Potency [4]

CCCCCCCC(=O)[O-].CCCCCCCC(=O)[O-].[Zn+2]
inactive: Potency [1] | Potency [2] | Potency [3] | Potency [4]

O=C(O)/C=C(\CC(=O)O)C(=O)O
inactive: Potency [1] | Potency [2] | Potency [3] | Potency [4]

COC(=O)c1cc(Cl)c(NC(C)=O)cc1OC
inactive: Potency [1] | Potency [2] | Potency [3] | Potency [4]

Cc1ncc(CO)c(C=O)c1O
inactive: Potency [1] | Potency [2] | Potency [3] | Potency [4]

COCCc1ccccn1
inactive: Potency [1] | Potency [2] | Potency [3] | Potency [4]

Cc1cc(OI)c(C(C)C)cc1-c1cc(C(C)C)c(OI)cc1C
inactive: Potency [1] | Potency [2] | Potency [3] | Potency [4]

N[C@@H](Cc1cc(I)c(Oc2ccc(O)c(I)c2)c(I)c1)C(=O)O
inactive: Potency [1] | Potency [2] | Potency [3] | Potency [4]

Cc1cc2nc3c(=O)[nH]c(=O)nc-3n(C[C@H](O)[C@H](O)[C@H](O)CO)c2cc1C
inactive: Potency [1] | Potency [2] | Potency [3] | Potency [4]
